Laboratory results reported in PubChem BioAssay (EPA / NIEHS).
Activity calls are given as the source filed them. Rule for the calls: active = hit-call score of the fitted dose curve at least 0.9, where 1 is the maximum; inactive = score below 0.9.

Columns and labels:
[1] = target: Nuclear respiratory factor 1 (Homo sapiens) (UniProt Q16656); experiment: ATG_NRF1_CIS: Attagene CIS-FACTORIAL HepG2 Assay for human Nuclear Respiratory Factor 1 (NRF1) Orphan Gene (AID 2282987); details: HepG2 NRF1 cis-element reporter, Attagene multiplex; actives raise or lower the signal
Sequence of Nuclear respiratory factor 1 (Homo sapiens) (Q16656 whole entry, looked up): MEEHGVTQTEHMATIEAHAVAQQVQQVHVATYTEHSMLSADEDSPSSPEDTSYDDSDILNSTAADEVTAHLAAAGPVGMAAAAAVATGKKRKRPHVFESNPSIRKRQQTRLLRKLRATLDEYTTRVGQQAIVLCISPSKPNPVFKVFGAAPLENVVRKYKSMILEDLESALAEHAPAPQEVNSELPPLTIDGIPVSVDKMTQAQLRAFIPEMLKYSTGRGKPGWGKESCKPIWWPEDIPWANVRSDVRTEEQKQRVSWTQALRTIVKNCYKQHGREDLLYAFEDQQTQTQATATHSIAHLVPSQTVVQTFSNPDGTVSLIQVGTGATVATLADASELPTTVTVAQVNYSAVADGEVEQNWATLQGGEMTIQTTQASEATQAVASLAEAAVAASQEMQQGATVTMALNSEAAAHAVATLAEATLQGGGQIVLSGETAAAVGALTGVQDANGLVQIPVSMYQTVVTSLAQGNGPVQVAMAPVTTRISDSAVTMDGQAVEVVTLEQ
Outline: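 Endogenous NRF1-driven reporter transcription in transfected HepG2 cells after 24 h treatment. Readout: RT-PCR products, 6-FAM labelled and resolved by capillary electrophoresis; changes fitted both directions relative to DMSO.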

[2] = ATG_NFI_CIS: Attagene CIS-FACTORIAL HepG2 Assay for human Nuclear Factor I (NFI) (AID 2282989); details: HepG2 cis-regulatory reporter, NFI response element transcription; actives raise or lower the signal
Outline: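 Read-out: reporter mRNA via RT-PCR plus capillary electrophoresis with fluorescence detection. Transiently transfected HepG2 (endogenous TF activity on cis promoters), 24 h compound exposure; gain or loss of signal fitted against DMSO.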

[3] = target: Myc proto-oncogene protein (Homo sapiens) (UniProt P01106); experiment: ATG_Myc_CIS: Attagene CIS-FACTORIAL HepG2 Assay for human Myelocytomatosis (Myc) Proto-Oncogene Transcription Factor (AID 2282990); details: HepG2, Attagene cis-reporter transcription factor activity; actives raise or lower the signal
Sequence of Myc proto-oncogene protein (Homo sapiens) (P01106 whole entry, looked up): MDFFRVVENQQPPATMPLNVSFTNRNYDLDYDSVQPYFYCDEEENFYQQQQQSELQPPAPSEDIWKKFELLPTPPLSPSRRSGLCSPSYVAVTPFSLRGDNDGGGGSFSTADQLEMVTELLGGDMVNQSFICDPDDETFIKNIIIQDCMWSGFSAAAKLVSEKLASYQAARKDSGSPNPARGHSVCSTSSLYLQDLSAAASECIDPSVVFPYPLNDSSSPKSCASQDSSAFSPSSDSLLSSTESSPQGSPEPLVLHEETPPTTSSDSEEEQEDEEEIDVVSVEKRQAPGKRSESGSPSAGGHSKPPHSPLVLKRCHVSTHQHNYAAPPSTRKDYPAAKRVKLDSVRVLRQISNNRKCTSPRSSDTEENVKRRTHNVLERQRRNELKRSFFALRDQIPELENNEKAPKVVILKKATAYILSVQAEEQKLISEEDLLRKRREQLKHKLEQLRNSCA
Outline: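 Transiently transfected HepG2 cells bearing cis-promoter reporter units for endogenous transcription factors; 24 h exposure. Reporter mRNA measured by RT-PCR, 6-FAM primer extension, HpaI cut and capillary electrophoresis; bidirectional fit relative to DMSO.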

[4] = ATG_NF_kB_CIS: Attagene CIS-FACTORIAL HepG2 Assay for human Nuclear Factor Kappa B (NF-kB) (AID 2282991); details: HepG2 Attagene cis-factorial NF-kB reporter mRNA; actives raise or lower the signal
Outline: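 Readout is reporter transcript level, gain or loss versus DMSO, measured 24 h post-dose via RT-PCR, fluorescent labelling and capillary electrophoresis. Human HepG2 liver cells carried transiently transfected CIS reporter constructs reflecting endogenous factors.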

[5] = ATG_NRF2_ARE_CIS: Attagene CIS-FACTORIAL HepG2 Assay for human Nuclear Factor Erythroid 2 Related Factor 2 (NFR2) response to Antioxidant Response Elements (ARE) (AID 2282992); details: HepG2 Attagene ARE/NRF2 reporter, transcription factor activity; actives raise or lower the signal;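 for AC50: reporter mRNA level measured by RT-PCR and capillary electrophoresis fluorescence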
Outline: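 Readout: reporter mRNA quantified by RT-PCR plus FAM-labelled primer extension, HpaI digestion and capillary electrophoresis, 24 h after dosing transfected HepG2 cells. Gain or loss of signal is fitted bidirectionally against DMSO baseline.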

[6] = ATG_Oct_MLP_CIS: Attagene CIS-FACTORIAL HepG2 Assay for human Octamer-Binding Transcription Factor (Oct) (AID 2282993); details: HepG2 Attagene cis-factorial Oct reporter, mRNA; actives raise or lower the signal
Outline: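 Read-out: reporter mRNA via RT-PCR plus capillary electrophoresis of 6-FAM-labelled fragments. Transiently transfected HepG2, 24 h exposure, endogenous TF activity on cis elements. Gain or loss of signal fitted relative to DMSO.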

[7] = target: Cellular tumor antigen p53 (Homo sapiens) (UniProt P04637); experiment: ATG_p53_CIS: Attagene CIS-FACTORIAL HepG2 Assay for human p53 Transcription Factor (AID 2282994); details: HepG2 p53 cis-element reporter, Attagene mRNA; actives raise or lower the signal
Sequence of Cellular tumor antigen p53 (Homo sapiens) (P04637 whole entry, looked up): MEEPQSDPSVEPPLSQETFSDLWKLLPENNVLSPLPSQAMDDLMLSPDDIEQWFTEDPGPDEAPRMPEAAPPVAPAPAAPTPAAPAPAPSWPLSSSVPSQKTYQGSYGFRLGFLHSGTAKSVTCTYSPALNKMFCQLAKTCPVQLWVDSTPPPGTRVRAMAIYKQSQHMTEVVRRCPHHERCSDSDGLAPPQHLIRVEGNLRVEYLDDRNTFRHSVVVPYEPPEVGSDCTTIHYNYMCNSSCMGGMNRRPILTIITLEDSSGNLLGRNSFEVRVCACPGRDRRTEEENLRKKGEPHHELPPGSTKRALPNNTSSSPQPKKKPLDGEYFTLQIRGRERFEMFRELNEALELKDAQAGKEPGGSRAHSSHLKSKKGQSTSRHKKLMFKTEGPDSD
Outline: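 Read-out: reporter mRNA by RT-PCR plus capillary electrophoresis with fluorescence detection. Human HepG2 liver cells carried transfected multi-reporter cis-element constructs, dosed 24 h. Gain or loss of signal fitted bidirectionally against DMSO control.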

With CCC(C)(O)CCCC(C)C (stereo unspecified) the outcome [1] was “inactive”, the outcome [2] was “inactive” and the outcome [3] was “inactive”. For the same molecule, the outcome [4] was “inactive”, the outcome [5] was “inactive” and the outcome [6] was “inactive”.
In the case of CCCCC(C=O)CC (stereo unspecified), the outcome [1] is reported as “inactive”, the outcome [2] is reported as “inactive” and the outcome [3] is reported as “inactive”. For the same molecule, the outcome [4] was “inactive”, the outcome [5] was “inactive” and the outcome [6] was “inactive”.
For Cc1ccc2c(c1)CCCN2, the outcome [1] was “inactive”, the outcome [2] was “inactive” and the outcome [3] was “inactive”. For the same molecule, the outcome [4] was “inactive”, the outcome [5] was “inactive” and the outcome [6] was “inactive”.
With Cc1c(Cl)cccc1Cl the outcome [1] was “inactive”, the outcome [2] was “inactive” and the outcome [3] was “inactive”. For the same molecule, the outcome [4] was “inactive”, the outcome [5] was “inactive” and the outcome [6] was “inactive”.
With CCCCCCCCCCCCc1ccc(O)cc1 the outcome [1] was “inactive”, the outcome [2] was “inactive” and the outcome [3] was “inactive”. The outcome [4] was “inactive”, the outcome [5] was “inactive” and the outcome [6] was “inactive”. The outcome [7] was “inactive”.
For CC(C)c1ccc2ncccc2c1, the outcome [1] was “inactive”, the outcome [2] was “inactive” and the outcome [3] was “inactive”. The outcome [4] was “inactive”, the AC50 [5] was 64.6 µM (active) and the outcome [6] was “inactive”.
In the case of CC1=C(O)C(=O)C(C)O1 (stereo unspecified), the outcome [1] is reported as “inactive”, the outcome [2] is reported as “inactive” and the outcome [3] is reported as “inactive”. The outcome [4] was “inactive”, the outcome [5] was “inactive” and the outcome [6] was “inactive”.
For COC(=O)c1ccc(C(=O)OC)c(C(=O)OC)c1, the outcome [1] was “inactive”, the outcome [2] was “inactive” and the outcome [3] was “inactive”. For the same molecule, the outcome [4] was “inactive”, the outcome [5] was “inactive” and the outcome [6] was “inactive”.
In the case of CC(C)(CO)COC(=O)C(C)(C)CO, the outcome [1] is reported as “inactive”, the outcome [2] is reported as “inactive” and the outcome [3] is reported as “inactive”. The outcome [4] was “inactive”, the outcome [5] was “inactive” and the outcome [6] was “inactive”. The outcome [7] was “inactive”.
In the case of Cn1cccc1, the outcome [1] is reported as “inactive”, the AC50 [2] is reported as 26.2 µM (active) and the outcome [3] is reported as “inactive”. The outcome [4] was “inactive”, the AC50 [5] was 29.5 µM (active) and the outcome [6] was “inactive”. For the same molecule, the outcome [7] was “inactive”.
With CC(C)CO the outcome [1] was “inactive”, the outcome [2] was “inactive” and the outcome [3] was “inactive”. The outcome [4] was “inactive”, the outcome [5] was “inactive” and the outcome [6] was “inactive”.
With CC(=O)CCC=C(C)C the outcome [1] was “inactive”, the outcome [2] was “inactive” and the outcome [3] was “inactive”. For the same molecule, the outcome [4] was “inactive”, the outcome [5] was “inactive” and the outcome [6] was “inactive”. For the same molecule, the outcome [7] was “inactive”.
With CC1(C)[C@@H]2CC[C@@]1(C)C(=O)C2 the outcome [1] was “inactive”, the outcome [2] was “inactive” and the outcome [3] was “inactive”. The outcome [4] was “inactive”, the outcome [5] was “inactive” and the outcome [6] was “inactive”.
With Cc1ccc(C)c(OCCCC(C)(C)C(=O)O)c1 the outcome [1] was “inactive”, the outcome [2] was “inactive” and the outcome [3] was “inactive”. For the same molecule, the outcome [4] was “inactive”, the outcome [5] was “inactive” and the outcome [6] was “inactive”.
With N#Cc1ccc(C(c2ccc(C#N)cc2)n2cncn2)cc1 the outcome [1] was “inactive”, the outcome [2] was “inactive” and the outcome [3] was “inactive”. The outcome [4] was “inactive”, the outcome [5] was “inactive” and the outcome [6] was “inactive”.
In the case of CC(C)(C)NC(=O)[C@H]1CC[C@H]2[C@@H]3CC[C@H]4NC(=O)C=C[C@]4(C)[C@H]3CC[C@]12C, the outcome [1] is reported as “inactive”, the outcome [2] is reported as “inactive” and the outcome [3] is reported as “inactive”. For the same molecule, the outcome [4] was “inactive”, the AC50 [5] was 100 µM (active) and the outcome [6] was “inactive”.
For O=C1CCCN1C1CCCCC1, the outcome [1] was “inactive”, the outcome [2] was “inactive” and the outcome [3] was “inactive”. The outcome [4] was “inactive”, the outcome [5] was “inactive” and the outcome [6] was “inactive”.
In the case of CC(CC(C)C)=NO, the outcome [1] is reported as “inactive”, the outcome [2] is reported as “inactive” and the outcome [3] is reported as “inactive”. The outcome [4] was “inactive”, the outcome [5] was “inactive” and the outcome [6] was “inactive”. The outcome [7] was “inactive”.
With CC1=CCC2CC1C2(C)C (stereo unspecified) the outcome [1] was “inactive”, the outcome [2] was “inactive” and the outcome [3] was “inactive”. For the same molecule, the outcome [4] was “inactive”, the outcome [5] was “inactive” and the outcome [6] was “inactive”.
With C=CC(=O)O[C@H]1C[C@@H]2CC[C@@]1(C)C2(C)C the outcome [1] was “inactive”, the outcome [2] was “inactive” and the AC50 [3] was 167 µM (active). The AC50 [4] was 181 µM (active), the AC50 [5] was 32.1 µM (active) and the outcome [6] was “inactive”.
With CCOC(=O)OC(=O)OCC the outcome [1] was “inactive”, the outcome [2] was “inactive” and the outcome [3] was “inactive”. The outcome [4] was “inactive”, the outcome [5] was “inactive” and the outcome [6] was “inactive”. For the same molecule, the outcome [7] was “inactive”.
For CC(C)C(=O)OCCOc1ccccc1, the outcome [1] was “inactive”, the outcome [2] was “inactive” and the outcome [3] was “inactive”. For the same molecule, the outcome [4] was “inactive”, the outcome [5] was “inactive” and the outcome [6] was “inactive”. The outcome [7] was “inactive”.
In the case of CCCCCCCC(=O)OCC, the outcome [1] is reported as “inactive”, the outcome [2] is reported as “inactive” and the outcome [3] is reported as “inactive”. The outcome [4] was “inactive”, the outcome [5] was “inactive” and the outcome [6] was “inactive”.
In the case of Nc1ccc(Cl)c(N)c1, the outcome [1] is reported as “inactive”, the outcome [2] is reported as “inactive” and the outcome [3] is reported as “inactive”. For the same molecule, the outcome [4] was “inactive”, the outcome [5] was “inactive” and the outcome [6] was “inactive”.
With CC(C)CCOCc1ccccc1 the outcome [1] was “inactive”, the outcome [2] was “inactive” and the outcome [3] was “inactive”. For the same molecule, the outcome [4] was “inactive”, the outcome [5] was “inactive” and the outcome [6] was “inactive”.
In the case of CCCCCC(=O)OCC, the outcome [1] is reported as “inactive”, the outcome [2] is reported as “inactive” and the outcome [3] is reported as “inactive”. The outcome [4] was “inactive”, the outcome [5] was “inactive” and the outcome [6] was “inactive”. For the same molecule, the outcome [7] was “inactive”.
In the case of CC1=NN(c2ccc(S(=O)(=O)O)cc2)C(=O)C1N=Nc1ccccc1 (stereo unspecified), the outcome [1] is reported as “inactive”, the outcome [2] is reported as “inactive” and the outcome [3] is reported as “inactive”. For the same molecule, the outcome [4] was “inactive”, the outcome [5] was “inactive” and the outcome [6] was “inactive”.
For O=C1CCCCC1C1CCCCC1 (stereo unspecified), the outcome [1] was “inactive”, the outcome [2] was “inactive” and the outcome [3] was “inactive”. The outcome [4] was “inactive”, the outcome [5] was “inactive” and the outcome [6] was “inactive”.
With CCOC(=O)CC(=O)c1ccccc1 the outcome [1] was “inactive”, the outcome [2] was “inactive” and the outcome [3] was “inactive”. For the same molecule, the outcome [4] was “inactive”, the outcome [5] was “inactive” and the outcome [6] was “inactive”.
In the case of CCC(C)N (stereo unspecified), the outcome [1] is reported as “inactive”, the outcome [2] is reported as “inactive” and the outcome [3] is reported as “inactive”. The outcome [4] was “inactive”, the outcome [5] was “inactive” and the outcome [6] was “inactive”.
In the case of CC(=O)CC(=O)Nc1ccccc1C, the outcome [1] is reported as “inactive”, the outcome [2] is reported as “inactive” and the outcome [3] is reported as “inactive”. For the same molecule, the outcome [4] was “inactive”, the outcome [5] was “inactive” and the outcome [6] was “inactive”. The outcome [7] was “inactive”.
With CCOc1ccc(NC(N)=O)cc1 the outcome [1] was “inactive”, the outcome [2] was “inactive” and the outcome [3] was “inactive”. The outcome [4] was “inactive”, the outcome [5] was “inactive” and the outcome [6] was “inactive”.
For Nc1ccc(O)c([N+](=O)[O-])c1, the outcome [1] was “inactive”, the outcome [2] was “inactive” and the outcome [3] was “inactive”. For the same molecule, the AC50 [4] was 37.2 µM (active), the AC50 [5] was 57.9 µM (active) and the outcome [6] was “inactive”.
For C=CC(C)(CCC=C(C)C)OC(=O)C=Cc1ccccc1 (stereo unspecified), the outcome [1] was “inactive”, the outcome [2] was “inactive” and the outcome [3] was “inactive”. For the same molecule, the outcome [4] was “inactive”, the AC50 [5] was 32.9 µM (active) and the outcome [6] was “inactive”. For the same molecule, the outcome [7] was “inactive”.
For CC(C)OC(=O)c1ccccc1, the outcome [1] was “inactive”, the outcome [2] was “inactive” and the outcome [3] was “inactive”. The outcome [4] was “inactive”, the outcome [5] was “inactive” and the outcome [6] was “inactive”. For the same molecule, the outcome [7] was “inactive”.
